From PubChem BioAssay
TGFb inhibitor: inhibitors of TGF-b signaling; Potency, µM (highest dose often 46.1 µM), without a hit: at the highest dose activity, negative = inhibition, actives largely listed as inhibitors; HepG2 CAGA-GFP TGF-b/SMAD3 reporter, GFP fluorescence, 18 h; TGF-beta stimulated, 500 pg/mL final; 410,000 compounds, 1.2% hits; note: % is set by controls: 0 for no effect and ±100 for the full control effect; nearly all actives have a fitted effect of over 65% in size
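Using HEPG2 CAGA-GFP reporter cells at 1000 cells/well, we pinned test compounds, stimulated with recombinant TGF-beta (500 pg/mL final) and measured total well GFP after 18 h.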
HT1080 IDH1KD tx: HT-1080 IDH1 knockdown cell toxicity (counter line). 360,000 compounds, 2% hits. HT-1080 IDH1 knockdown viability, ATP luminescence, 48 h. Potency, µM (top dose mostly 46.1 µM), for inactives: at the highest dose activity, negative = toxicity, usual class: cytotoxic. AID 686971;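 note: 0% = DMSO wells and -100% = cell-free medium wells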
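Cytotoxicity counter-line: IDH1KD HT-1080, 48 h, CellTiter-Glo. Curves classed by r2, magnitude and activity.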
HepG2 tox: counter-screen for TGF-b inhibitors: cytotoxicity in HepG2 cells | HepG2 CAGA-GFP viability, ATP luminescence, 18 h | Potency, µM (titrated, usually from 46.1 µM), without a hit: at the top dose activity change, negative = cytotoxicity, most hits filed as cytotoxic | 410,000 compounds, 0.76% hits
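CellTiter-Glo luminescence gave cytotoxicity after 18 hours at 37 degrees C. The cells were HepG2 CAGA-GFP in 1% FBS DMEM, stimulated with 500 pg/mL TGF-beta after compound addition. %Activity was normalised to no-cell wells (complete cell-killing) and DMSO (no toxicity), and curves were fitted and classified.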
HT1080-NT tox: kills 2HG-producing HT-1080-NT fibrosarcoma cells; HT-1080-NT fibrosarcoma viability, CellTiter-Glo ATP luminescence, 48 h; Potency, µM (top dose mostly 46.1 µM), for the others: at the top dose activity, negative = less viability, usual class: cytotoxic; 360,000 compounds, 1.6% hits; AID 686970;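 note: NT is the 2HG producing partner of a matched IDH1 knockdown line; 0% = DMSO-treated cells and -100% = media-only wells without cells; nearly all actives have a fitted effect of over 55% in size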
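HT-1080-NT fibrosarcoma cells (2HG-overproducing), 750 cells/well in RPMI with 5% FBS, dosed after 2 h and incubated 48 h at 37C. CellTiter-Glo luminescence normalized to DMSO and no-cell wells; concentration-response curves fitted and classed.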
KB-3-1 cytotox: kills parental KB-3-1 adenocarcinoma cells; Potency, µM (doses to about 46.1 µM), usual class: cytotoxic; 400,000 compounds, 1.4% hits; KB-3-1 viability, CellTiter-Glo ATP luminescence, 72 h; note: % is set by controls: 0 for no effect and ±100 for the full control effect; nearly all actives have a fitted effect of over 60% in size
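KB-3-1 cells, DMEM (no phenol red) + 10% FBS; compound by pin transfer, 72 h, 37 °C. Readout: CellTiter-Glo luminescence after 10 min. Data normalized, curve-fitted.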
KB-V1 cytotox: kills drug-selected multidrug resistant KB-V1 cells; KB-V1 MDR cells viability, CellTiter-Glo, 72 h; Potency, µM (top dose mostly 46.1 µM), most hits filed as cytotoxic; 400,000 compounds, 3.4% hits; AID 1347076; note: % is set by controls: 0 for no effect and ±100 for the full control effect; nearly all actives have a fitted effect of over 60% in size
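Cytotoxicity via CellTiter-Glo luminescence after 72 h compound exposure at 37 degrees C. Cells: drug-selected KB-V1 line, DMEM phenol-red free plus 10% FBS. Compounds tested at multiple concentrations; normalized data fitted to concentration-effect curves.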
* hit, by the source's call. Most compounds without a hit are left out; they make up all but 6.6% or so of the library. Calls come from the whole dose curve; as a rule, active = well fitted curve in the direction sought with a large enough effect; inconclusive = small, poorly fitted or top-dose-only effect, or another doubt; inactive = no such curve, though single readings can be large; an effect the other way counts as inactive or inconclusive. Potency is the fitted concentration of half-maximal effect.

Screening Cc1ccc(Nc2c(-c3ccc(C)s3)nc3cccc(C)n23)cc1 returned HT1080 IDH1KD tx -20% and HT1080-NT tox -18%.
For COc1cc2nc(NCCc3cccc(C)c3)n3nc(-c4ccccc4)nc3c2cc1OC the results were TGFb inhibitor 5%, HepG2 tox 1%, KB-3-1 cytotox inactive and KB-V1 cytotox inactive.
For CCN(CC)CCNC(=O)c1ccc(NC(=O)c2ccccc2-c2ccc(C(F)(F)F)cc2)cc1 the results were TGFb inhibitor inconclusive, HT1080 IDH1KD tx 18µM*, HepG2 tox -51%, HT1080-NT tox 23µM*, KB-3-1 cytotox inactive and KB-V1 cytotox inactive.
For CCN(CC)c1nc(OCCNC(=O)Nc2ccccc2)nc(N(CC)CC)n1 the results were TGFb inhibitor inconclusive, HT1080 IDH1KD tx 18µM*, HepG2 tox -59%, HT1080-NT tox 21µM*, KB-3-1 cytotox inconclusive and KB-V1 cytotox inconclusive.
`COc1cccc(CNC(=O)c2c(C)nn(-c3cccc(C)c3)c2-n2cccc2)c1` gave TGFb inhibitor 0%, HepG2 tox -28%, KB-3-1 cytotox inconclusive and KB-V1 cytotox inconclusive.
For Cc1ccc(-c2nnc(NC(=O)c3ccco3)o2)c(C)c1 the results were TGFb inhibitor -3%, HT1080 IDH1KD tx -21%, HepG2 tox -7%, HT1080-NT tox inconclusive, KB-3-1 cytotox inconclusive and KB-V1 cytotox inconclusive.
CC(C)(C)OC(=O)N1CCC(c2c(C(=O)Nc3ccc4c(c3)OCCO4)cnn2-c2ccc(F)cc2F)CC1 was read as TGFb inhibitor inconclusive, HepG2 tox -17%, KB-3-1 cytotox inactive and KB-V1 cytotox inactive.
Screening O=S(=O)(Nc1cccc2ccccc12)c1ccc2ccccc2c1 returned TGFb inhibitor inconclusive and HepG2 tox -18%.
CCCCN(CC)CCCNC(=S)Nc1ccc2nc(N3CCN(CC)CC3)cc(C)c2c1 was read as TGFb inhibitor -1%, HT1080 IDH1KD tx inconclusive, HepG2 tox -34%, HT1080-NT tox 16µM*, KB-3-1 cytotox inactive and KB-V1 cytotox inactive.
Screening O=C(Nc1ccc2nc3n(c(=O)c2c1)CCCC3)c1ccccc1F returned TGFb inhibitor 2%, HT1080 IDH1KD tx 12%, HepG2 tox 6%, HT1080-NT tox 11%, KB-3-1 cytotox inactive and KB-V1 cytotox inactive.
`Cc1ccc2[nH]c3c(c2c1)CN(C(=O)CN1CCCCC1)CC3` gave TGFb inhibitor 0%, HT1080 IDH1KD tx -1%, HepG2 tox -31%, HT1080-NT tox -2%, KB-3-1 cytotox inactive and KB-V1 cytotox inactive.
For CC(C)c1ccc(C(=O)NC(=S)NCc2cccnc2)cc1 the results were TGFb inhibitor -9%, HT1080 IDH1KD tx -9%, HepG2 tox -25%, HT1080-NT tox -14%, KB-3-1 cytotox inconclusive and KB-V1 cytotox 2.9µM*.
`CSc1nc(N)nc(SCCS(=O)(=O)c2ccc(Cl)cc2)c1C#N` gave TGFb inhibitor inconclusive, HT1080 IDH1KD tx 11µM*, HepG2 tox 0%, HT1080-NT tox inconclusive, KB-3-1 cytotox inactive and KB-V1 cytotox inconclusive.
`CCOC(=O)c1cc(C)n(CC2CCC(C(=O)Nc3cccc(C(C)=O)c3)CC2)c1C` (stereo not given) gave TGFb inhibitor 14µM* and HepG2 tox -25%.
For CC1=C(C(=O)N2CCOCC2)CC(CC(=O)NC2CCCCC2)C(=O)N1Cc1ccccc1 (stereo not given) the results were TGFb inhibitor 8%, HT1080 IDH1KD tx 14%, HepG2 tox -3%, HT1080-NT tox 3%, KB-3-1 cytotox inconclusive and KB-V1 cytotox inconclusive.
For Cc1nc(N2CCN(c3ccccn3)CC2)c2c(C)c(C(=O)Nc3ccccc3F)sc2n1 the results were TGFb inhibitor 7%, HT1080 IDH1KD tx 11%, HepG2 tox 5%, HT1080-NT tox 6%, KB-3-1 cytotox 21µM* and KB-V1 cytotox inconclusive.
